Laboratory results taken from PubChem BioAssay.
Calls of active or inactive are those of the source.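 The calls were made as follows, unless noted: active = inhibition of the reporter signal at or above 50%; inactive = inhibition below 50%.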

Columns and labels:
[1] = inhibitors of TNFa-induced NFkB p65 translocation, primary screen, imaging, HUVEC, MLSMR starter and 10KST1 sets (AID 438;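 active = inhibition above 20% together with a positive visual image hit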;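 also: compound added about 3h40 before a 20 min TNFalpha stimulation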;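 as to inhibition: signal is the nuclear over cytoplasmic p65 intensity ratio per well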); conditions: HUVEC TNFa-induced p65 nuclear translocation; cell count: measured here: nuclei count (cytotoxicity indicator), at 2.08 µM; inhibition: at 2 µM, stronger effect = higher value, 0% TNFa-plus-vehicle, 100% no-TNFa wells
[2] = reduction of polyQ htt aggregates in cells – imaging, exon1htt(103Q)mCFP cells, high-content imaging, primary screen (AID 483;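 active = visual image review flags a hit and inhibition of aggregation exceeds 20%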;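 also: compound exposure lasted 3 days before fixation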;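 as to nuclei count: percent of the per-plate median nuclei count of sample wells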); conditions: exon1htt(103Q)mCFP cell line, aggregate imaging, at 2 µM; inhibition of aggregation: stronger effect = higher value; nuclei count: measured here: cell count, toxicity
[3] = endothelial E-selectin expression blockers – imaging, HUVEC, immunofluorescence, MLSMR starter and 10KST1 sets, primary screen (AID 487;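 active = visually confirmed hit in the image check and inhibition above 20%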;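 as to inhibition: signal is fraction of cell area covered by stained E-selectin grains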;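 as to nuclei count: 100% = median nuclei count of all wells on the same plate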); conditions: HUVEC TNFalpha-induced E-selectin immunofluorescence imaging, at 2 µM; inhibition: stronger effect = higher value; nuclei count: measured here: cell number, toxicity
[4] = target: Voltage-gated potassium channel subunit beta-2 (Rattus norvegicus) (UniProt P62483); test: inhibitors of rat Kvbeta2 reductase activity – biochemical, NADPH fluorescence, primary screen (AID 622;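 active = fluorescence slope higher than the sample average by over 3 SD, cut at about -0.22 in these data, passing the limit was not always enough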;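 also: slope of raw intensity against log time taken from 70 to 1610 s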); conditions: recombinant KvBeta, 4-cyanobenzaldehyde reduction, at 10 µM, stronger effect = higher value
Sequence of Voltage-gated potassium channel subunit beta-2 (Rattus norvegicus) (P62483 whole entry, looked up): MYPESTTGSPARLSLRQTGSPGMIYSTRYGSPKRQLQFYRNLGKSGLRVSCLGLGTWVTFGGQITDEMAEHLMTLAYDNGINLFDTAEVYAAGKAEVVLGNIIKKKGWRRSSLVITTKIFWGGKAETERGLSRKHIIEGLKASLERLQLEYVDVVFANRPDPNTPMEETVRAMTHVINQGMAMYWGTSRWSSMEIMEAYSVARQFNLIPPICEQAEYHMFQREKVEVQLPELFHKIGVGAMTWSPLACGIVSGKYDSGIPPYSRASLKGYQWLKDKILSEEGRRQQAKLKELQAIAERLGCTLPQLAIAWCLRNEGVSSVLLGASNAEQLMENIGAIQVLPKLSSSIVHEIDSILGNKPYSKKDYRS

[5] = target: Voltage-gated potassium channel subunit beta-2 (Rattus norvegicus) (UniProt P62483); test: enhancers of rat Kvbeta2 NADPH turnover – biochemical, NADPH fluorescence, primary screen (AID 623;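 active = NADPH fluorescence slope more negative than the mean of all samples by about 3 SD, 99.7% confidence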;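 also: fluorescence intensity change per second fitted from 20 to 320 s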); conditions: Recombinant KvBeta, NADPH fluorescence decrease slope, 10 min; at 10 µM; stronger effect = lower value
[6] = target: Alpha-2C adrenergic receptor (Homo sapiens) (UniProt P18825); test: compounds altering alpha2C-coupled GIRK flux – cell-based, HEK293 alpha2C/GIRK1/2, thallium flux, primary screen (AID 624;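 active = fluorescence slope after compound addition differing from the mean of all screened samples at 99.7% confidence, in either direction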;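 also: slope of fluorescence ratio to pre-addition baseline per second over 15 to 24 s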); conditions: thallium flux BTC fluorescence, at 10 µM, actives lie on both sides
Sequence of Alpha-2C adrenergic receptor (Homo sapiens) (P18825 whole entry, looked up): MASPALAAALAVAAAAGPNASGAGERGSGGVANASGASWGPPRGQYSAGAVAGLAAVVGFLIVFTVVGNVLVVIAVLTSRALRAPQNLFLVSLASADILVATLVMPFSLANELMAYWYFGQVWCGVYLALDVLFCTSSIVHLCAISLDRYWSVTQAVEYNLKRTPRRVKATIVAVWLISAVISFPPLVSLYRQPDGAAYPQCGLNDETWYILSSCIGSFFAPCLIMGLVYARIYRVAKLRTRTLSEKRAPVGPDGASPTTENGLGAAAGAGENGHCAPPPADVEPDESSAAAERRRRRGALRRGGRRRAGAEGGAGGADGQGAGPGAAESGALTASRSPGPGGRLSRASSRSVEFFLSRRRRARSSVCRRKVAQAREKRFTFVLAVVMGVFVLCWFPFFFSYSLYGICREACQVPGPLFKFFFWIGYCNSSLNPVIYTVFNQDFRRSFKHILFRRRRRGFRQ

[7] = blockers of RIG-like receptor reporter activation – cell-based, Sendai virus stimulus, luciferase, 10K MLSCN set, TLR/RLR signaling modifier project, primary screen (AID 602276;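 active = inhibition at or above 50% at 10 µM; inactive = inhibition below 50%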;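 also: firefly luciferase from ISG56 promoter only with Renilla not read in this screen; 0% = Sendai virus plus DMSO and 100% = medium plus DMSO without virus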); conditions: HEK293 RL24 IRF3 luciferase reporter, at 10 µM, stronger effect = higher value
[8] = TLR3 IRF3 reporter activation blockers – cell-based, poly I:C stimulus, luciferase, 10K MLSCN set, primary screen (AID 602277); conditions: HEK293-TLR3 RL24 IRF3 luciferase reporter, at 10 µM, stronger effect = higher value

| Compound | cell count [1] | inhibition [1] | inhibition of aggregation [2] | nuclei count [2] [%] | inhibition [3] | nuclei count [3] [%] | fluorescence slope [4] | NADPH fluorescence slope [5] | slope [6] | inhibition [7] | inhibition [8] |
| --- | --- | --- | --- | --- | --- | --- | --- | --- | --- | --- | --- |
| COc1ccc(C2C(C(=O)N3CCC(C)CC3)c3ccccc3C(=O)N2C)cc1 (stereo not drawn) | 475 | -3.8% (inactive) | 12.4% (inactive) | 91.5 | -17.4% (inactive) | 101 | -0.54 (inactive) | -1.3e-05 (inactive) | 0.00505 (inactive) | -9.25% (inactive) | 12.2% (inactive) |
| Cn1c(SCC(=O)c2cc3ccccc3o2)nnc1-c1ccccc1 | 621 | 8% (inactive) | -8.5% (inactive) | 66 | -44.5% (inactive) | 106 | -0.527 (inactive) | -2.6e-05 (inactive) | 0.00718 (inactive) | 10.2% (inactive) | 16.3% (inactive) |
| CC(=O)Nc1cccc(OCC(O)Cn2cnc3ccccc32)c1 (stereo not drawn) | 632 | -20.4% (inactive) | 12.1% (inactive) | 101 | -23.9% (inactive) | 107 | -0.674 (inactive) | 1.3e-05 (inactive) | 0.00619 (inactive) | 14.1% (inactive) | 25.8% (inactive) |
| Cc1ccc2c(C)nc(Nc3nc(CSc4nnnn4-c4ccccc4)cc(=O)[nH]3)nc2c1 | 352 | -3.8% (inactive) | -22.3% (inactive) | 100 | -54.7% (inactive) | 101 | -0.6 (inactive) | -3.4e-05 (inactive) | 0.00691 (inactive) | 8.72% (inactive) | -4.56% (inactive) |
| COc1ccc2c(c1)C(C)=CC(C)(C)N2C(=O)C(C)N1C(=O)c2ccccc2C1=O (stereo not drawn) | 637 | 4.5% (inactive) | 7.1% (inactive) | 108 | 21.2% (inactive) | 118 | -0.612 (inactive) | -1.8e-05 (inactive) | 0.00489 (inactive) | 5.4% (inactive) | 5.89% (inactive) |
| O=C(CN(Cc1ccc2c(c1)OCO2)C(=O)CNS(=O)(=O)c1ccccc1)NCc1ccco1 | 869 | 9% (inactive) | -9.2% (inactive) | 108 | -3.6% (inactive) | 98.7 | -0.356 (inactive) | 8e-07 (inactive) | 0.00553 (inactive) | 15.7% (inactive) | 36.2% (inactive) |
| COC(=O)CSc1nnc(-c2cccs2)n1-c1ccc(Cl)cc1 | 347 | 12.8% (inactive) | 10.2% (inactive) | 106 | -50.2% (inactive) | 119 | -0.482 (inactive) | -1.6e-05 (inactive) | 0.00413 (inactive) | 17% (inactive) | 15.7% (inactive) |
| COc1ccccc1CN1CC(C(=O)NCc2cccnc2)CC1=O (stereo not drawn) | 536 | -8% (inactive) | 4.9% (inactive) | 91.5 | -0.1% (inactive) | 113 | -0.502 (inactive) | -2.4e-05 (inactive) | 0.00742 (inactive) | 7.79% (inactive) | 29.2% (inactive) |
| O=c1oc2ccccc2c2c1ncn2-c1ccccc1 | 375 | 0% (inactive) | -20.2% (inactive) | 113 | -9.9% (inactive) | 114 | -0.45 (inactive) | 7.5e-05 (inactive) | 0.00569 (inactive) | 16.7% (inactive) | 27.6% (inactive) |
| CC(=O)C1=C(C)Nc2ncnn2C1c1cccc(OCc2ccccc2)c1 (stereo not drawn) | 610 | 0% (inactive) | 2.1% (inactive) | 103 | -51.7% (inactive) | 122 | -0.559 (inactive) | 4.9e-06 (inactive) | 0.0069 (inactive) | 11.8% (inactive) | 29% (inactive) |
| O=S(=O)(Nc1ncccn1)c1ccc(Nc2ncnc3ccccc23)cc1 | 623 | -16.4% (inactive) | -7.6% (inactive) | 89.3 | -6% (inactive) | 105 | -0.459 (inactive) | -4.3e-05 (inactive) | 0.00604 (inactive) | -24.5% (inactive) | 12.4% (inactive) |
| Cc1cccc(NC(=O)c2cc(NC(=O)c3ccco3)ccc2N2CCCCC2)c1 | 635 | -3.9% (inactive) | -3.7% (inactive) | 113 | -48.5% (inactive) | 107 | -0.52 (inactive) | -1.8e-05 (inactive) | 0.0032 (inactive) | 8.72% (inactive) | 8.79% (inactive) |
| COc1ccc2c(CC(=O)Nc3ccc(OC)c(NS(=O)(=O)c4ccc(F)cc4)c3)coc2c1 | 403 | -1.4% (inactive) | 2.9% (inactive) | 116 | -29.3% (inactive) | 100 | -0.275 (inactive) | -8.3e-06 (inactive) | 0.00715 (inactive) | 9% (inactive) | 18.5% (inactive) |
| CC1CCN(C(=O)Cn2cc3c(n2)CCCC3)CC1 | 931 | -1.8% (inactive) | -26% (inactive) | 114 | -6.8% (inactive) | 89.8 | -0.612 (inactive) | -7.4e-06 (inactive) | 0.00712 (inactive) | -32.6% (inactive) | -60.8% (inactive) |
| COC(=O)C1=C(CSCc2ccco2)NC(=O)NC1c1cc(C)ccc1C (stereo not drawn) | 369 | -10.5% (inactive) | -15.1% (inactive) | 115 | -20.5% (inactive) | 109 | -0.423 (inactive) | 3.5e-05 (inactive) | 0.00488 (inactive) | -3.03% (inactive) | -1.57% (inactive) |
| O=C(CSc1ncnc2c1oc1ccccc12)Nc1ccccc1F | 613 | -13.5% (inactive) | -13.9% (inactive) | 107 | -10.1% (inactive) | 116 | -0.549 (inactive) | 3.9e-06 (inactive) | 0.00808 (inactive) | 1.97% (inactive) | 16.6% (inactive) |
| CCOC(=O)C1CN(S(=O)(=O)c2ccc(C)cc2)CCN1S(=O)(=O)c1ccc(C)cc1 (stereo not drawn) | 339 | 3.3% (inactive) | -36.8% (inactive) | 117 | -114% (inactive) | 122 | -0.591 (inactive) | 3.6e-05 (inactive) | 0.00631 (inactive) | 8.55% (inactive) | 11% (inactive) |
| COc1ccc(-c2nc(CS(=O)CC(=O)NCc3ccccn3)c(C)o2)cc1 (stereo not drawn) | 518 | 1.9% (inactive) | -23.1% (inactive) | 104 | -25.4% (inactive) | 99.7 | -0.527 (inactive) | -1.1e-05 (inactive) | 0.00839 (inactive) | 44.5% (inactive) | 9.92% (inactive) |
| CCCN(C(=O)CSc1nnc(-c2ccoc2C)n1N)C1CCS(=O)(=O)C1 (stereo not drawn) | 468 | 11.7% (inactive) | -26.6% (inactive) | 116 | 30.6% (inactive) | 108 | -0.413 (inactive) | -8.5e-05 (inactive) | 0.00528 (inactive) | 15.7% (inactive) | 22.7% (inactive) |
| CCCCCCOC(=O)C(C#N)c1nc2ccccc2nc1N1CCCCC1 (stereo not drawn) | 513 | 5.7% (inactive) | 6.3% (inactive) | 89.3 | -28.3% (inactive) | 137 | -0.393 (inactive) | 3.7e-05 (inactive) | 0.00357 (inactive) | 6.89% (inactive) | 23.9% (inactive) |
| CC(CC(=O)NC1CCSC1=O)c1ccccc1 (stereo not drawn) | 396 | -4.2% (inactive) | 8.2% (inactive) | 102 | -43.3% (inactive) | 124 | -0.452 (inactive) | 3.8e-05 (inactive) | 0.00567 (inactive) | -7.84% (inactive) | 17% (inactive) |
| O=C(c1ccco1)N1CCN(S(=O)(=O)c2ccc3c(c2)CCN3C(=O)C2CCC2)CC1 | 600 | 1.2% (inactive) | 22.2% (inactive) | 97 | -53.2% (inactive) | 115 | -0.425 (inactive) | -3.6e-06 (inactive) | 0.00394 (inactive) | -18.7% (inactive) | -87.3% (inactive) |
| CC(C)(C)NC(=O)C(c1ccco1)N(C(=O)Cn1nnc(-c2ccc(F)cc2)n1)c1ccccc1F (stereo not drawn) | 562 | 1.2% (inactive) | 14.8% (inactive) | 96.5 | -96.2% (inactive) | 127 | -0.56 (inactive) | -6.1e-05 (inactive) | 0.00563 (inactive) | 10.9% (inactive) | 39.7% (inactive) |
| CCOc1cc(NC(=O)c2ccco2)c(OCC)cc1NC(=O)CCc1ccc(OC)cc1 | 630 | -0.7% (inactive) | -13.7% (inactive) | 109 | 23.6% (inactive) | 102 | -0.513 (inactive) | -6.7e-06 (inactive) | 0.00426 (inactive) | -0.546% (inactive) | -4.67% (inactive) |
| Cc1ccc(S(=O)(=O)N2CCC(C(=O)NCCN3CCCCCC3)CC2)cc1 | 768 | -9.5% (inactive) | -2.1% (inactive) | 102 | -87.4% (inactive) | 110 | -0.456 (inactive) | -6.3e-05 (inactive) | 0.00469 (inactive) | 11.2% (inactive) | 32.9% (inactive) |
| COc1ccc(CC(=O)Nc2c3c(nn2-c2cccc(Cl)c2)CS(=O)C3)cc1 (stereo not drawn) | 466 | 5.7% (inactive) | -8.1% (inactive) | 101 | -43.1% (inactive) | 87.6 | -0.492 (inactive) | 2.6e-05 (inactive) | 0.00562 (inactive) | 9.81% (inactive) | 14.2% (inactive) |
| O=C(c1ccc(CNS(=O)(=O)c2cccc(C(F)(F)F)c2)cc1)N1CCOCC1 | 237 | 11.8% (inactive) | -1.6% (inactive) | 80 | 14.7% (inactive) | 97.4 | -0.387 (inactive) | -3.8e-05 (inactive) | 0.00478 (inactive) | 14.8% (inactive) | 16.9% (inactive) |
| O=c1[nH]c(/C(=N\O)c2ccccc2)no1 | 462 | 2% (inactive) | -5% (inactive) | 109 | -11.8% (inactive) | 111 | -0.421 (inactive) | -0.000106 (inactive) | 0.00496 (inactive) | 7.11% (inactive) | 24.8% (inactive) |
